The supplement of paper PMC11732987, “Enantioselective OTUD7B fragment discovery through chemoproteomics screening and high-throughput optimisation” (Communications Chemistry, 2025)

How the values were obtained:
Experiment in all cases: log2 ratio of Biotin-Ahx-Ub-VS probe labelling (fragment/DMSO); higher = less target engagement (more negative = stronger competition), active = hit call of the paper (q ≤ 0.05, log2 ratio ≤ -1)
Details in all cases: compound concentration: 200 uM; treatment time: 3 h
USP34 = USP34 (UniProt Q70CQ2)
Sequence of USP34 (Q70CQ2 whole entry, the tested form may be a part): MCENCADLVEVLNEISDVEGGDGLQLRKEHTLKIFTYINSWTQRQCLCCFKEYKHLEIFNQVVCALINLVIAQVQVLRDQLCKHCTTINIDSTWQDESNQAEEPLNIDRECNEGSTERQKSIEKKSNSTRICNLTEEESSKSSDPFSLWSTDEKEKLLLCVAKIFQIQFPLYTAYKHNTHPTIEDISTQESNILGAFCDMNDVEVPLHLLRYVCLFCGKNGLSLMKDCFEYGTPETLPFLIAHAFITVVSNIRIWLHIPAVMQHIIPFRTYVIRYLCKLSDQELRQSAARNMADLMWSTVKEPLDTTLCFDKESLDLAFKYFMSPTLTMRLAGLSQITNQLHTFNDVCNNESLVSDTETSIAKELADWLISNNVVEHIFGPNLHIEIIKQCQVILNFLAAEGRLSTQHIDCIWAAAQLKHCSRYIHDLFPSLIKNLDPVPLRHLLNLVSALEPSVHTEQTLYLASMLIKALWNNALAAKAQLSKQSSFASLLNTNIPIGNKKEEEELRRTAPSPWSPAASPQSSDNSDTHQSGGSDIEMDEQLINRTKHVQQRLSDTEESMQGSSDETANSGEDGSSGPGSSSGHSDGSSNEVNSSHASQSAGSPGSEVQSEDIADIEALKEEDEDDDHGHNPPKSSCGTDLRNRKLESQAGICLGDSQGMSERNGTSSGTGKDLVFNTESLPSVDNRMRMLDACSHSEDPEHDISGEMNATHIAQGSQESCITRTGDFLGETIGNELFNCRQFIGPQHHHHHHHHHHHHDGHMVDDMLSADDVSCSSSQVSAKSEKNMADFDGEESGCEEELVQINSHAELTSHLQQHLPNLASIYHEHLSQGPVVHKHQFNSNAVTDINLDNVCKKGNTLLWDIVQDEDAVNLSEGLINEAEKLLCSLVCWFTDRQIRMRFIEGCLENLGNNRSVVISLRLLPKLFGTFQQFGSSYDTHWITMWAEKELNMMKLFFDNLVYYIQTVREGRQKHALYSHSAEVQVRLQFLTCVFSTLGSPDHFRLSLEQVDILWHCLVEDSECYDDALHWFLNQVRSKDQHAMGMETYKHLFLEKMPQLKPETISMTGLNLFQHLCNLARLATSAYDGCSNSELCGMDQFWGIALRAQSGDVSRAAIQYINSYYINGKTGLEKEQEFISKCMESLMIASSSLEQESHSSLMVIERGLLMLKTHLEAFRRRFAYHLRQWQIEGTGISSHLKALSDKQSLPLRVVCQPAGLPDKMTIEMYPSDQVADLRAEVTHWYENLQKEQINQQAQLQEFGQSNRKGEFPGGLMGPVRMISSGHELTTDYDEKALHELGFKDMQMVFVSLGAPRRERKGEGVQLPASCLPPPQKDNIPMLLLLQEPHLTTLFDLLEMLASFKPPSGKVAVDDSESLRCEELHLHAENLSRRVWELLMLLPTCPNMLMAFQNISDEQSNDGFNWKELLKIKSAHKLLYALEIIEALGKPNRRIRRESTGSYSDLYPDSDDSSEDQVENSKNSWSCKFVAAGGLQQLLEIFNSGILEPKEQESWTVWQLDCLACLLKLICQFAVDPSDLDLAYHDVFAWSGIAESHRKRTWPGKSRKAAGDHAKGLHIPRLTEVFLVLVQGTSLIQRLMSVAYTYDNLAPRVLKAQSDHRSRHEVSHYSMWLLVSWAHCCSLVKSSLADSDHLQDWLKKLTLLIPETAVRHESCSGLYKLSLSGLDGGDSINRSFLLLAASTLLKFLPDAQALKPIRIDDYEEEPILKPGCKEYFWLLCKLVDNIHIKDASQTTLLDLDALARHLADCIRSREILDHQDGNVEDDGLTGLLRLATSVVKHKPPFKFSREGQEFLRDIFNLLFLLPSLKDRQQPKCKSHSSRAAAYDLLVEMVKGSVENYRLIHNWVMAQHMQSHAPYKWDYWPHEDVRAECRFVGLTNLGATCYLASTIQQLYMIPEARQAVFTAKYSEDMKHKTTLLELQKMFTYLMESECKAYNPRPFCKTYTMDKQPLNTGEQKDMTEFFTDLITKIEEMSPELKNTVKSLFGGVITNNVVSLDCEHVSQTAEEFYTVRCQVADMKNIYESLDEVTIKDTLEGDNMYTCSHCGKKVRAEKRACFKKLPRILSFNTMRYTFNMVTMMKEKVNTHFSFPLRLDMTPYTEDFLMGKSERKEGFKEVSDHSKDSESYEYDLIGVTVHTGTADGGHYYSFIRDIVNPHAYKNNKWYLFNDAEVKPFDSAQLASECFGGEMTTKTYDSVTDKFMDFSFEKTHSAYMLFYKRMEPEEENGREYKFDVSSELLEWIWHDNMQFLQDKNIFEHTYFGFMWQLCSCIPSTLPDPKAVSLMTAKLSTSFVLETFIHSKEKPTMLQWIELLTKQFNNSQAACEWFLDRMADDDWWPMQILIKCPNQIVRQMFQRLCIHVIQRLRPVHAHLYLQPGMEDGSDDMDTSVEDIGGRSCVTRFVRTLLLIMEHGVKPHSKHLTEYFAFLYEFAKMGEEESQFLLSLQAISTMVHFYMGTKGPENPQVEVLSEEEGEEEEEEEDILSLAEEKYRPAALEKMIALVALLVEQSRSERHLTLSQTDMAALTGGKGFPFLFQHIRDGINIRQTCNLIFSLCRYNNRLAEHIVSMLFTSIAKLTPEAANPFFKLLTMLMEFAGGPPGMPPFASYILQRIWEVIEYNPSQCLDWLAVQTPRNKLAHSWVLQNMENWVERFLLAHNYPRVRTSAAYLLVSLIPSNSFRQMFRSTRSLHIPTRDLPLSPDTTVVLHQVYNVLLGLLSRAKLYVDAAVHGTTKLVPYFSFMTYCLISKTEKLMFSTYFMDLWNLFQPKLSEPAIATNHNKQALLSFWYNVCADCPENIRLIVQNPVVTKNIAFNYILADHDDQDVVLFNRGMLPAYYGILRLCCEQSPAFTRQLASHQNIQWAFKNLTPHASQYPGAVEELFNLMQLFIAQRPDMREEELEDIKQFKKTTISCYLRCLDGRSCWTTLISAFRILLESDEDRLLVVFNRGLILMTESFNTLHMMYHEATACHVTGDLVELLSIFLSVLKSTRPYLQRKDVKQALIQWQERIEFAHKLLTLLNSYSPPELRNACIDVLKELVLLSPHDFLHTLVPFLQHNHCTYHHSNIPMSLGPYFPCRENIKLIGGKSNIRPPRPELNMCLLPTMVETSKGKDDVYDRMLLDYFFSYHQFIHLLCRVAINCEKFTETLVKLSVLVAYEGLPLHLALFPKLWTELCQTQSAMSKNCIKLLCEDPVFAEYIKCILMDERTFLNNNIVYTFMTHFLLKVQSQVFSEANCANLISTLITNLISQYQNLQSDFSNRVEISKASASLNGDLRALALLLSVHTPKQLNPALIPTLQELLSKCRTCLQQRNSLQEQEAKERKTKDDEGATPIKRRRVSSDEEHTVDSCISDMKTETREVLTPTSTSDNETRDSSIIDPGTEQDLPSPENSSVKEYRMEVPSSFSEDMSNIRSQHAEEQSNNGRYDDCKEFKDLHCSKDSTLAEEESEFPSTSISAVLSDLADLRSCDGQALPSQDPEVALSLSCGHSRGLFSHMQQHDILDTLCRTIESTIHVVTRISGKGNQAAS
Outline: (§1)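 HEK293T lysate, 495 µg per sample in Tris/CHAPS/IGEPAL buffer with protease inhibitors, was treated in triplicate with fragment at 200 µM or vehicle for 3 h and then with Biotin-Ahx-Ub-VS at 0.5 µM final for 1 h. Labelled DUBs were NeutrAvidin-enriched, digested with LysC and trypsin, and run by diaPASEF LC-MS/MS. Spectronaut label-free quantities were global-median-normalised, and values are average log2 fragment/vehicle ratios by unpaired t-test on proteins with ≥2 unique peptides.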

USP36 = biological target: T1, USP36 (UniProt Q9P275)
T1 sequence (whole entry): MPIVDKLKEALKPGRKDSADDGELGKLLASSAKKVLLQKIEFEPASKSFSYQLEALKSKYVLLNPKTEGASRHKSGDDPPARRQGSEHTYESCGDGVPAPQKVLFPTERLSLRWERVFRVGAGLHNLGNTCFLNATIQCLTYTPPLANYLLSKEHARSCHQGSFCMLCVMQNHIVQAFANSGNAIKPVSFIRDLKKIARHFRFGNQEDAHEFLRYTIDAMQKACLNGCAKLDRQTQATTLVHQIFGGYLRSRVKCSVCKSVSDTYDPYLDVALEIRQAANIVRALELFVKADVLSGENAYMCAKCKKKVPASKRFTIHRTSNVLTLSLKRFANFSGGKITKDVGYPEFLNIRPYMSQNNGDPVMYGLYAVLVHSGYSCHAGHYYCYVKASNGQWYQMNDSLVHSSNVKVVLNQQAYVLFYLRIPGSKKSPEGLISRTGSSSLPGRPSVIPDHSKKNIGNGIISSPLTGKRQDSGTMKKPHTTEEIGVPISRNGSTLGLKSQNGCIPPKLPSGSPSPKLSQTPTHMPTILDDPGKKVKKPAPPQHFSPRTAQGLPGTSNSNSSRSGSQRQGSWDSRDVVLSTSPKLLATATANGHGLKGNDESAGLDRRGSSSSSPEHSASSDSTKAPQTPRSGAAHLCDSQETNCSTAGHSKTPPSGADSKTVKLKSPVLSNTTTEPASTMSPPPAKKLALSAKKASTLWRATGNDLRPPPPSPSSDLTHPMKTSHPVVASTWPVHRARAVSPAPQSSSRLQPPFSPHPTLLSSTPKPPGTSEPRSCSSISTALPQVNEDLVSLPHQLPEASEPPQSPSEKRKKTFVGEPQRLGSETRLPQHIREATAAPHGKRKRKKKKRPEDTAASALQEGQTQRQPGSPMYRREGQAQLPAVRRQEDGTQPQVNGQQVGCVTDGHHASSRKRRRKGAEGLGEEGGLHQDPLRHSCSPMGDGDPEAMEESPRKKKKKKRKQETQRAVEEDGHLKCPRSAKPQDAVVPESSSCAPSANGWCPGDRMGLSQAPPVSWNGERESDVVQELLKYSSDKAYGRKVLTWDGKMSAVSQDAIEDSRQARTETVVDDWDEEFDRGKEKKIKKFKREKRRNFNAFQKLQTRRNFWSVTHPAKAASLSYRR
Outline: as §1

USP38 = biological target: T2, USP38 (UniProt Q8NB14)
T2 sequence (whole entry): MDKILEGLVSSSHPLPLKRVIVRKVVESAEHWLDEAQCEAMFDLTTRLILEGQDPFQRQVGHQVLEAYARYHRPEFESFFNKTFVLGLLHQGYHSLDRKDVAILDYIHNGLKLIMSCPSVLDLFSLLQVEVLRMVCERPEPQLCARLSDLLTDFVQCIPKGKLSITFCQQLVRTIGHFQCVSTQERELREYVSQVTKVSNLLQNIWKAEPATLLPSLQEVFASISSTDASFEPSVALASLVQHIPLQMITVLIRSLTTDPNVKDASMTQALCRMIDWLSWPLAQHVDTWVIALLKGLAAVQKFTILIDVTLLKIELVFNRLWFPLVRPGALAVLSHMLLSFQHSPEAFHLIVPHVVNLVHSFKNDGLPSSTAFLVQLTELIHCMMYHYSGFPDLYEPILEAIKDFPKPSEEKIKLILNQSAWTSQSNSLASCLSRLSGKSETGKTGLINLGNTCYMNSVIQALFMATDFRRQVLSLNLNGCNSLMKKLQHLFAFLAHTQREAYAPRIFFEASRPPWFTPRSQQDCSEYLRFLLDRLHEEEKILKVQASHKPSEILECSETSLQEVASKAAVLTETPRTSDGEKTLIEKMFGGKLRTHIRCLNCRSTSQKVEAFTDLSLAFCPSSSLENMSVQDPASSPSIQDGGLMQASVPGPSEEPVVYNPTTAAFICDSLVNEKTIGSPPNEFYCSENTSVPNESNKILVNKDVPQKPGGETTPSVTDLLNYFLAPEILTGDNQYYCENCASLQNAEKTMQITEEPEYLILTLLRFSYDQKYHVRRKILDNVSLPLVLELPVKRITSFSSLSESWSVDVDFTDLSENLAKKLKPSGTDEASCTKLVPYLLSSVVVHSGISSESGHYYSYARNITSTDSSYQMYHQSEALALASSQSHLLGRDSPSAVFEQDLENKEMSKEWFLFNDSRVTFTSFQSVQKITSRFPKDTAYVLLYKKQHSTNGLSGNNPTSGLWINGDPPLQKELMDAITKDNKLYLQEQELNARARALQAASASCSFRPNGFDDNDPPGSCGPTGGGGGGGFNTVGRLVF
Outline: as §1

USP39 = biological target: T3, USP39 (UniProt Q53GS9)
T3 sequence (whole entry): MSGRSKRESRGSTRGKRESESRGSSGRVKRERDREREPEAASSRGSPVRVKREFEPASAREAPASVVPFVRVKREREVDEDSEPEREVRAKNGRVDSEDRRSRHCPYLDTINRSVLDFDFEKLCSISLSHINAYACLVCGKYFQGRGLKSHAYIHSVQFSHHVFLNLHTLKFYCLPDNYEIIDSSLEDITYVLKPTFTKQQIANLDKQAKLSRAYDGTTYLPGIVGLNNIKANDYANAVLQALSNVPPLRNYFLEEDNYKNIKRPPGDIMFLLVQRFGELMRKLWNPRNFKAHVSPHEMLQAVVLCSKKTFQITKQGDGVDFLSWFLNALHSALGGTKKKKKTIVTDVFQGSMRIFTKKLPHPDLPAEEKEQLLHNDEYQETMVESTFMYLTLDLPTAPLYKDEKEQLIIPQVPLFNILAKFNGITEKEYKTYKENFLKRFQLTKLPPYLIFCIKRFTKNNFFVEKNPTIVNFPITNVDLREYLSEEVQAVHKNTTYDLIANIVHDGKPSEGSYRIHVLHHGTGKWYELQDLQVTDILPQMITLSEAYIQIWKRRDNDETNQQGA
Outline: as §1

USP4 = biological target: T4, USP4 (UniProt Q13107)
T4 sequence (whole entry): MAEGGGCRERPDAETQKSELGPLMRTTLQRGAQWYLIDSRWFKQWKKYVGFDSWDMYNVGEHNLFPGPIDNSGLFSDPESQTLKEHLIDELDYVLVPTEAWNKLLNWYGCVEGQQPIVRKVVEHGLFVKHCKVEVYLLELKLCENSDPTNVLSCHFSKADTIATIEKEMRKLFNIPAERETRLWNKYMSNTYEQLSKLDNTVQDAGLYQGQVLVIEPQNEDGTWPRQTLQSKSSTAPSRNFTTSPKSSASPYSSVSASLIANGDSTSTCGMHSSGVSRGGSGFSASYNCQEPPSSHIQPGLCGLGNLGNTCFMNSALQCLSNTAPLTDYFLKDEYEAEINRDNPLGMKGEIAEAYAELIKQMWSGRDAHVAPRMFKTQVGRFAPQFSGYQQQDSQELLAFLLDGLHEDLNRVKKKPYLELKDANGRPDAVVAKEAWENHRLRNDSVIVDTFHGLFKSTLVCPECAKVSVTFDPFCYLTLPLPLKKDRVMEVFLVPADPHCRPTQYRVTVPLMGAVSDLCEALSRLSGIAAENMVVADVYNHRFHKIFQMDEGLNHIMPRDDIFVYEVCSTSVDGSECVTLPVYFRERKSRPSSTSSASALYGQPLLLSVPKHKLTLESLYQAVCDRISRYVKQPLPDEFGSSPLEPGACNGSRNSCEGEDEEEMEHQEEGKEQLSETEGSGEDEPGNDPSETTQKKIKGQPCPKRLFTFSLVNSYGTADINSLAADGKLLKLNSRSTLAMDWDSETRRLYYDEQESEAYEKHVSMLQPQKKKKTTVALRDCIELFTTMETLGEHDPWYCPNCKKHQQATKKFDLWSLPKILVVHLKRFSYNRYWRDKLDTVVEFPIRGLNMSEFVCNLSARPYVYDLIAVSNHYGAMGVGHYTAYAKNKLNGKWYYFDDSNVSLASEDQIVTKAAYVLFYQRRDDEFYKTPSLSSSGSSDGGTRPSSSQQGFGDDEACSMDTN
Outline: as §1

Measured: log2 ratio of Biotin-Ahx-Ub-VS probe labelling

O=C(CCl)NC1CCN(C(=O)C2CCCCC2)CC1
inactive: USP34 0.0203 | USP36 -0.0678 | USP38 0.166 | USP39 0.187 | USP4 -0.0463
